In general, AC50 refers to the concentration giving half of the maximal activity seen.

Inconclusive results are not listed. Activity calls are given as the source filed them. The calls were made as follows: active = hit-call score of the fitted dose curve at least 0.9, where 1 is the maximum; inconclusive = response in the unintended direction; inactive = score below 0.9.

The nature of the first experiment: Tanguay_ZF_120hpf_EYE_legacy: (Legacy) Oregon State University Tanguay Lab 120 Hour Post-fertilization zebrafish Assay for Eye Malformation (AID 2283636).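 Also: binary presence or absence of eye malformation scored by brightfield in 120 hpf larvae.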 Put shortly: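 Dechorionated Tropical 5D zebrafish embryos, one per well from 6 hpf, static exposure to 120 hpf at 28C, 0.64% DMSO. Eye malformation scored present/absent by brightfield; dead embryos not scored.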
As to `CC1=C(/C=C/C(C)=C/C=C/C(C)=C/C(=O)O)C(C)(C)CCC1`, the half-maximal activity concentration (AC50) was 99.9 nM (active).

On to `CCCCCCCCOC(=O)CCCCCCCCC(=O)OCCCCCCCC`, for which the result was inactive.

In the case of `CCOC(=O)CC(O)(CC(=O)OCC)C(=O)OCC`, the molecule was classed as inactive.

`CC[C@H](C)[C@@H](C(=O)O)n1sc2ccccc2c1=O`: the result was inactive.

In the case of `NC(=O)N(O)[C@@H]1C=C[C@H](Oc2cccc(Oc3ccc(F)cc3)c2)C1`, the molecule was called inactive.

On to `CC(=O)NC1(c2cccc(F)c2)CCN(CC[C@@]2(c3ccc(Cl)c(Cl)c3)CN(c3ccccc3)C(=O)CO2)CC1`, for which the molecule was classed as inactive.

`CC(C)(C)c1cccc(C(C)(C)C)c1O`: the molecule was called inactive.

On to `CCCOc1sc(C(=O)N2CCC(c3cc(CN)ccc3F)CC2)c(C)c1Br`, for which the outcome was inactive.

Take `OC1CCCCC1`: the molecule was called inactive.

In the case of `CC(C)(C)c1cc(C(C)(C)C)c(O)c(C(C)(C)C)c1`, the molecule was called inactive.

In the case of `CCN(CC)CCNc1ccc(CNC=O)c2sc3ccc(OC)cc3c(=O)c12`, the molecule was called inactive.

For `CCc1nn(C2CCCCC2)c2cc(C3(C#N)CCC(C(=O)O)CC3)ccc12` (configuration not stated), the concentration at half-maximal activity (AC50) was 377 nM (active).

As to `CCC(=C(c1ccc(O)cc1)c1ccc(OCCN(C)C)cc1)c1ccccc1`, the call was inactive.

Consider `COC(=O)CCCCC(=O)OC`, for which the outcome was inactive.

Regarding `C=C(C)C(=O)OCCC(F)(F)C(F)(F)C(F)(F)C(F)(F)C(F)(F)C(F)(F)F`, the result was inactive.

For the molecule `CCCCOCCO`, the outcome was inactive.

`CC(C)CCCCCCOC(=O)CCCCC(=O)OCCCCCCC(C)C`: the result was inactive.

With `c1ccc2c(c1)ccc1ccccc12`, the molecule was classed as inactive.

Regarding `O=C(O)c1ccccc1C(c1ccc(O)cc1)c1ccc(O)cc1`, the molecule was called inactive.

Regarding `C[C@@H]1C[C@H]2[C@@H]3CCC4=CC(=O)C=C[C@]4(C)[C@@]3(F)[C@@H](O)C[C@]2(C)[C@@]1(O)C(=O)COP(=O)(O)O`, the molecule was called inactive.

On to `C#C[C@]1(O)CC[C@H]2[C@@H]3CCC4=CC(=O)CC[C@@H]4[C@H]3CC[C@@]21C`, for which the molecule was classed as inactive.

As to `CCCCCCCCCCCCc1ccccc1S(=O)(=O)O`, the call was inactive.

Regarding `CN1CCC[C@H]1c1cccnc1`, the molecule was classed as inactive.

On to `COCC(C)OCC(C)O` (configuration not stated), for which the molecule was called inactive.

Regarding `ClC1=C(Cl)C(Cl)(Cl)C(Cl)=C1Cl`, the molecule was classed as inactive.

A short description of another experiment: Tanguay_ZF_120hpf_SNOU_legacy: (Legacy) Oregon State University Tanguay Lab 120 Hour Post-fertilization zebrafish Assay for Snout Malformation (AID 2283637). Put shortly:
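Dechorionated tropical 5D wild-type zebrafish embryos exposed statically from 6 to 120 hpf at 28C, one per well, in 0.64% DMSO. Snout malformation scored as present/absent by brightfield at 120 hpf; dead embryos not scored.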
Regarding `CC1=C(/C=C/C(C)=C/C=C/C(C)=C/C(=O)O)C(C)(C)CCC1`, the AC50 is 183 nM (active).

`CCCCCCCCOC(=O)CCCCCCCCC(=O)OCCCCCCCC`: the call was inactive.

In the case of `CCOC(=O)CC(O)(CC(=O)OCC)C(=O)OCC`, the outcome was inactive.

On to `CC[C@H](C)[C@@H](C(=O)O)n1sc2ccccc2c1=O`, for which the molecule was called inactive.

For the molecule `NC(=O)N(O)[C@@H]1C=C[C@H](Oc2cccc(Oc3ccc(F)cc3)c2)C1`, the molecule was classed as inactive.

As for `CCCCCCCCCCCCCCCS(=O)(=O)Oc1ccccc1`, the molecule was classed as inactive.

In the case of `CC(=O)NC1(c2cccc(F)c2)CCN(CC[C@@]2(c3ccc(Cl)c(Cl)c3)CN(c3ccccc3)C(=O)CO2)CC1`, the molecule was classed as inactive.

`Cc1cc(C)c(O)c(C)c1`: the result was inactive.

For `CC(C)(C)c1cccc(C(C)(C)C)c1O`, the call was inactive.

Take `OC1CCCCC1`: the molecule was classed as inactive.

`CC(C)(C)c1cc(C(C)(C)C)c(O)c(C(C)(C)C)c1`: the molecule was classed as inactive.

For the molecule `CCc1nn(C2CCCCC2)c2cc(C3(C#N)CCC(C(=O)O)CC3)ccc12` (configuration not stated), the concentration at half-maximal activity (AC50) was 344 nM (active).

On to `CC(=O)CC(C)(C)O`, for which the call was inactive.

Take `OCCC(F)(F)C(F)(F)C(F)(F)C(F)(F)C(F)(F)C(F)(F)C(F)(F)C(F)(F)F`: the call was inactive.

`CCC(=C(c1ccc(O)cc1)c1ccc(OCCN(C)C)cc1)c1ccccc1`: the molecule was classed as inactive.

`CCCCCCC(=O)O`: the result was inactive.

As for `COC(=O)CCCCC(=O)OC`, the molecule was classed as inactive.

On to `C=C(C)C(=O)OCCC(F)(F)C(F)(F)C(F)(F)C(F)(F)C(F)(F)C(F)(F)F`, for which the molecule was classed as inactive.

Regarding `CCCCOCCO`, the molecule was called inactive.

For `CC(C)CCCCCCOC(=O)CCCCC(=O)OCCCCCCC(C)C`, the outcome was inactive.

Turning to `c1ccc2c(c1)ccc1ccccc12`, the molecule was classed as inactive.

For `O=C(O)c1ccccc1C(c1ccc(O)cc1)c1ccc(O)cc1`, the molecule was classed as inactive.

Take `C[C@@H]1C[C@H]2[C@@H]3CCC4=CC(=O)C=C[C@]4(C)[C@@]3(F)[C@@H](O)C[C@]2(C)[C@@]1(O)C(=O)COP(=O)(O)O`: the molecule was classed as inactive.

On to `C#C[C@]1(O)CC[C@H]2[C@@H]3CCC4=CC(=O)CC[C@@H]4[C@H]3CC[C@@]21C`, for which the outcome was inactive.

Regarding `CCCCCCCCCCCCc1ccccc1S(=O)(=O)O`, the molecule was classed as inactive.

On to `CN1CCC[C@H]1c1cccnc1`, for which the molecule was classed as inactive.

Regarding `COCC(C)OCC(C)O` (configuration not stated), the molecule was classed as inactive.

As to `ClC1=C(Cl)C(Cl)(Cl)C(Cl)=C1Cl`, the molecule was called inactive.

Regarding `CN(C)C=O`, the molecule was classed as inactive.

The nature of the next experiment: Tanguay_ZF_120hpf_JAW_legacy: (Legacy) Oregon State University Tanguay Lab 120 Hour Post-fertilization zebrafish Assay for Jaw Malformation (AID 2283638).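 As to AC50: active means more embryos with jaw malformation than DMSO controls.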 In short, it runs like this: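 Tropical 5D wild-type embryos, dechorionated with pronase at 4 hpf, were placed singly per well at 6 hpf and statically exposed at 28C until 120 hpf (0.64% DMSO final). Jaw malformation scored as present/absent by brightfield microscopy at 120 hpf, analyzed relative to DMSO.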
Take `CC1=C(/C=C/C(C)=C/C=C/C(C)=C/C(=O)O)C(C)(C)CCC1`: the AC50 is 144 nM (active).

For the molecule `CCCCCCCCOC(=O)CCCCCCCCC(=O)OCCCCCCCC`, the outcome was inactive.

`CCOC(=O)CC(O)(CC(=O)OCC)C(=O)OCC`: the outcome was inactive.

With `CC[C@H](C)[C@@H](C(=O)O)n1sc2ccccc2c1=O`, the result was inactive.

Turning to `NC(=O)N(O)[C@@H]1C=C[C@H](Oc2cccc(Oc3ccc(F)cc3)c2)C1`, the outcome was inactive.

Take `CCCCCCCCCCCCCCCS(=O)(=O)Oc1ccccc1`: the result was inactive.

Take `Cc1cc(C)c(O)c(C)c1`: the result was inactive.

For the molecule `CC(C)(C)c1cccc(C(C)(C)C)c1O`, the molecule was called inactive.

In the case of `CCCOc1sc(C(=O)N2CCC(c3cc(CN)ccc3F)CC2)c(C)c1Br`, the molecule was called inactive.

Turning to `OC1CCCCC1`, the call was inactive.

On to `CC(C)(C)c1cc(C(C)(C)C)c(O)c(C(C)(C)C)c1`, for which the call was inactive.

Regarding `CCN(CC)CCNc1ccc(CNC=O)c2sc3ccc(OC)cc3c(=O)c12`, the molecule was called inactive.

With `CCc1nn(C2CCCCC2)c2cc(C3(C#N)CCC(C(=O)O)CC3)ccc12` (configuration not stated), the AC50 was 332 nM (active).

In the case of `CC(=O)CC(C)(C)O`, the result was inactive.

In the case of `CCC(=C(c1ccc(O)cc1)c1ccc(OCCN(C)C)cc1)c1ccccc1`, the molecule was classed as inactive.

Turning to `CCCCCCC(=O)O`, the outcome was inactive.

Regarding `COC(=O)CCCCC(=O)OC`, the outcome was inactive.

Take `CCCCOCCO`: the outcome was inactive.

For `CC(C)CCCCCCOC(=O)CCCCC(=O)OCCCCCCC(C)C`, the outcome was inactive.

Turning to `c1ccc2c(c1)ccc1ccccc12`, the outcome was inactive.

For the molecule `O=C(O)c1ccccc1C(c1ccc(O)cc1)c1ccc(O)cc1`, the molecule was called inactive.

For `OCCC(F)(F)C(F)(F)C(F)(F)C(F)(F)C(F)(F)C(F)(F)F`, the outcome was inactive.

In the case of `C[C@@H]1C[C@H]2[C@@H]3CCC4=CC(=O)C=C[C@]4(C)[C@@]3(F)[C@@H](O)C[C@]2(C)[C@@]1(O)C(=O)COP(=O)(O)O`, the outcome was inactive.

On to `C#C[C@]1(O)CC[C@H]2[C@@H]3CCC4=CC(=O)CC[C@@H]4[C@H]3CC[C@@]21C`, for which the molecule was classed as inactive.

In the case of `CN1CCC[C@H]1c1cccnc1`, the result was inactive.

With `COCC(C)OCC(C)O` (configuration not stated), the result was inactive.

With `ClC1=C(Cl)C(Cl)(Cl)C(Cl)=C1Cl`, the molecule was classed as inactive.

On to `CN(C)C=O`, for which the molecule was classed as inactive.
